Experimental data taken from article PMC7155171, “Probing the Open Global Health Chemical Diversity Library for Multistage-Active Starting Points for Next-Generation Antimalarials” (ACS Infectious Diseases, 2020).

What follows are compounds tested on HepG2-A16-CD81 hepatocytes. Settings: cytotoxicity primary screen, inhibitor.
Parameters: Uninfected hepatocyte viability, CellTiter-Glo luminescence

SMILES | HepG2 toxicity primary screen (10uM): inhibition % (n=1) [%]
COc1cc(OC)c(-c2nc3c(C4CC4)[nH]n(C)c-3n2)cc1OC [DDD01244474] | -5.02
O=C(CNC(=O)N1CCc2c([nH]c3ccc(Cl)cc23)C1)N1CCOCC1 [DDD01035668] | 8.32
CCc1ccc(NC(=O)Nc2c(O)c3ccccc3oc2=O)cc1 [DDD01037337] | 5.95
CCc1c(C)[nH]c2cc(C3CCN(Cc4cccc(F)c4)C3)nn2c1=O (stereo not shown) [DDD01060569] | -6.43
Cc1[nH]n(C2CCS(=O)(=O)C2)c(=O)c1Cc1ccccc1 (stereo not shown) [DDD01026976] | -44.6
COCCC(=O)N1Cc2[nH]c3c(C)c(-c4cccs4)nn3c(=O)c2C1 [DDD01056578] | -1.19
COc1cc2c(cc1-c1nc3c[nH]n(C(C)C(C)C)c-3n1)OCO2 (stereo not shown) [DDD01255421] | 8.61
Cc1ncc(CN2CCc3[nH]c4cc(C(C)(C)C)nn4c(=O)c3C2)n1C [DDD01058400] | 8.62
Cc1cc(=O)n2nc(C3CCN(C(=O)c4ccccn4)CC3)cc2[nH]1 [DDD01057174] | -3.3635
CN(Cc1ccc(F)c(F)c1)C(=O)CCC1=NC(=C2N=CN=N2)NO1 [DDD01062114] | -43.56
Cc1[nH]n(C2CCS(=O)(=O)C2)c(=O)c1Cc1cccc(Cl)c1 (stereo not shown) [DDD01026994] | -46.865
COCCC(=O)N1CCC(c2cc(=O)n(C)[nH]2)C1 (stereo not shown) [DDD01060470] | -23.1
CCc1c(C)nn2c(=O)cc(C3CCN(C(=O)c4cnn(C)c4)C3)[nH]c12 (stereo not shown) [DDD01056908] | 4.85
CCc1nc(CN(C)C2CCN(CCn3cc(C#N)cn3)C2)no1 (stereo not shown) [DDD01304196] | -6.12
Cn1ccc(C(=O)N2CCCC(c3cc(=O)n(C)[nH]3)C2)n1 (stereo not shown) [DDD01060541] | -13.7
Cc1nc(N2CCCC2)ncc1-c1cc(=O)n2ncnc2[nH]1 [DDD01038581] | 10.6
Cc1ncsc1C(=O)N1CCCCC1c1cc2[nH]c(C)c(C)c(=O)n2n1 (stereo not shown) [DDD01059037] | -8.94
Cc1[nH]n(C2CCS(=O)(=O)C2)c(=O)c1CCc1ccccc1 (stereo not shown) [DDD01026977] | -50.25
COc1cccc(F)c1-c1nc2c(C3CC3)[nH]n(C)c-2n1 [DDD01246655] | 0.271
Cc1[nH]n(C2CCS(=O)(=O)C2)c(=O)c1Cc1ccc(Br)cc1 (stereo not shown) [DDD01026979] | -41.615
CCc1c(C)[nH]c2cc(C3CCN(CCc4ccccc4)C3)nn2c1=O (stereo not shown) [DDD01060567] | -20.1
CC(=O)N1CCCN(C(=O)CCOc2ccc(C(C)C)cc2)CC1 [DDD01298039] | -13
Cc1[nH]n(C2CCCC2)c2nc(C(C)(C)CN3CCN(C)CC3)nc1-2 [DDD01248613] | -6.61
CCc1c(C)[nH]c2cc(C3CCN(Cc4ccccc4F)C3)nn2c1=O (stereo not shown) [DDD01270117] | 1.7
Cn1nc(C2CCC2)c(-c2ccc3c(c2)OCO3)c1N [DDD01074643] | -42.27
